Results on 40 molecules are retold here after ChEMBL document CHEMBL3433997, “St. Jude Leishmania screening dataset” (2016).

Chain of Solute carrier family 2, facilitated glucose transporter member 1 (Homo sapiens) (P11166 whole entry): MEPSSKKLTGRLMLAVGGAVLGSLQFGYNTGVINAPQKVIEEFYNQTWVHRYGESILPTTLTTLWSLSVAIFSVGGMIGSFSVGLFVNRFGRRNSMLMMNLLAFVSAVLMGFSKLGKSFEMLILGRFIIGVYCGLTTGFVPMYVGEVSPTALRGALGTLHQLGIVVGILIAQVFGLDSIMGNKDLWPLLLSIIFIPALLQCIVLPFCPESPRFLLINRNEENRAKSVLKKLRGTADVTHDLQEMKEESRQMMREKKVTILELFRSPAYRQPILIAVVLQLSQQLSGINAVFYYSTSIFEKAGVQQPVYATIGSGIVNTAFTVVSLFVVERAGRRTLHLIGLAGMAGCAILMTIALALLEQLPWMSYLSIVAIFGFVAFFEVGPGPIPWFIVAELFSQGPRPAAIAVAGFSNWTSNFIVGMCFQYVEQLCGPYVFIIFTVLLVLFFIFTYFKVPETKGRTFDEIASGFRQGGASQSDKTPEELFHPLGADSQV

One test has as its target Solute carrier family 2, facilitated glucose transporter member 1 (Homo sapiens) (UniProt P11166). Put plainly: ST_JUDE_LEISH: Cytotoxicity at 2uM final concentration against transgenic Leishmania Mexicana promastigotes LmGLUT1 that are glucose transport deficient and complemented with the human glucose transporter GLUT1. Activity is measured by DNA content using SYBR green in vitro. Type of test: functional.
For orientation: inhibition means the relative decrease from the control value, in per cent. Regarding `O=C(NC1CCC(CCN2Cc3ccc(Br)cc3C2)CC1)c1cccc(-c2cccnc2)c1` (stereo not given), the inhibition turned out to be 3.16%.
`Cc1c(CNCCCNc2cc(=O)c3ccccc3[nH]2)sc(-c2ccco2)c1Br`: the inhibition came to 14.4%.
Same read-out and setting: the value for `CCCCCCNC(=O)C1Cc2c([nH]c3ccc(F)cc23)C2(CCN(Cc3ccccc3)CC2)N1` (stereo not given) was 12.7%.
Still for that read-out and setting: under `c1cc2[nH]c(CCCCc3nc4cc(C5=N[C@H]6CCCC[C@H]6N5)ccc4[nH]3)nc2cc1C1=N[C@H]2CCCC[C@H]2N1` stands 10.1%.
The same measure, in the same setting: the value for `COc1ccc(CNCc2cccc(-c3cccc(-c4nc5ccccc5[nH]4)c3)c2)cc1` was 7.86%; that for `CCOC(=O)c1ccc(NC(=O)N[C@@H](Cc2ccccc2)C(=O)NC2CCN(Cc3ccc(O)c(OC)c3)C2)cc1` (stereo not given in full) was -2.58%; that for `Cc1nc(N)nc(N)c1C#CC1CCCC1` was 5.81%.
Consider `Ic1cc(CNC2CCCCC2)ccc1OCc1cccc(COc2ccc(CNC3CCCCC3)cc2I)c1`, for which the inhibition worked out at 4.09%.
The same measure, in the same setting: under `Cc1cccc2nc(-c3cccc(-c4ccc(CN5CCN(CCO)CC5)cc4)c3)[nH]c12` stands 2.28%; under `CN(C)CCC(O)(c1ccc(Br)cc1)c1cccnc1` (stereo not given), 3.13%.
Still for that read-out and setting: under `Cc1nnc2c(NC(=O)NC3CCCC3)cc3ccc(-c4cccc(CN(C)C)c4)cc3n12` stands 2.19%; under `CC(Oc1cccc(Cl)c1)C(=O)N1CCc2ccccc21` (stereo not given), -1.29%.
Consider `CS(=O)(=O)c1ccc(-n2nc(C(F)(F)F)cc2-c2ccc(C=NOCC(=O)O)o2)cc1`, for which the inhibition stood at 1.5%.
Still for that read-out and setting: the value for `Cc1nnc(N2C(=N)SC(=Cc3ccc(-c4ccc(OC(F)(F)F)cc4)o3)C2=O)s1` was 4.77%.
Still for that read-out and setting: the value for `O=C(Nc1ccc(-c2nc3ccccc3[nH]2)cc1)c1cncc(Br)c1` was 4.2%; that for `CCN(C1CCCCC1)S(=O)(=O)c1ccc(OC)c(N2CCN(C(=O)C(Cl)(Cl)Cl)CC2)c1` was -1.48%.
On the same count and under the same terms, under `O=C(/C=C/c1ccc(Cl)c(Cl)c1)NCCCCCN1CCC(NC(=O)Nc2ccc(Cl)cc2F)CC1` stands 2.9%; under `Cc1cc(C)n(-c2nc(Nc3cccc(C(F)(F)F)c3)nc(-n3nc(C)cc3C)n2)n1`, -2.75%.
With `CC(=O)c1ccc(NC(=O)Nc2ccc(N(C)c3ccnc(Nc4cccc(CS(C)(=O)=O)c4)n3)cc2)cc1`, the inhibition is -0.18%.
Still for that read-out and setting: under `Cc1cccc2nc(-c3ccc(-c4ccc(CN5CCN(c6ccncc6)CC5)cc4)cc3)[nH]c12` stands 33.3%; under `Nc1ncnc2nc(-c3ccc(F)cc3)cc(-c3ccc(NC(=O)c4ccccc4)cc3)c12`, 4.74%.
On the same count and under the same terms, the value for `Cc1[nH]c(C)c(-c2ccc(OCc3ccc(OC(F)(F)F)cc3)nc2)c(=O)c1Br` was 8.89%; that for `Clc1ccc2c(NCCc3ccccc3)ccnc2c1` was 4.51%.
Still for that read-out and setting: the value for `OC(CNCCCCCCNCC(O)c1ccc(Cl)c(Cl)c1)c1ccc(Cl)c(Cl)c1` (stereo not given) was 3.81%; that for `O=C(Nc1ccc(-c2ccccc2)cc1)Nc1cccc(Cn2nc(Cl)c(N3CCCNCC3)cc2=O)c1` was 3.71%; that for `O=C(Nc1cccnc1)c1cc(-c2cc(Cl)ccc2O)n[nH]1` was 2.55%.
Regarding `CCN(CC)c1ccc2nc(N)nc(N)c2c1Cl`, the inhibition turned out to be 5.94%.
Still for that read-out and setting: under `CCN(CC)c1ccccc1CNC(=O)c1cc(Cl)c(N)cc1OC` stands 9.4%; under `COc1ccc2nccc(N3C[C@H]4C[C@@H]3CN4CCNCc3ccc4c(n3)NC(=O)CS4)c2n1`, -0.98%; under `CC1CN(Cc2ccc(C#N)cc2)CCN1c1ccc(NC(=O)c2cccs2)cc1` (stereo not given), 8.47%.
Same read-out and setting: the value for `Cc1ccc2c(O)c([N+](=O)[O-])c(O)nc2c1` was -1.72%; that for `O=C(O)CNCC(O)c1ccccc1` (stereo not given) was 0.32%.
With `COc1ccc(F)cc1-c1ccc(C(=O)N2CCCN(c3ccc(C#N)cn3)CC2)cc1`, the inhibition is 0.86%.
The same measure, in the same setting: the value for `COc1c(C2=CCN(CCCCNC(=O)c3ccc(-c4ccc(C#N)cc4)cc3)CC2)c(C)cc2c1C(C)(C)CCC2(C)C` was 2.63%.
Still for that read-out and setting: under `O=C(Nc1ccccc1-c1nc2ccccc2s1)C(Cl)(Cl)Cl` stands 0.49%; under `Cc1cc(NCCC(=O)NCc2cccc(F)c2)nc(NCCc2ccc(F)cc2)n1`, 5.01%.
Same read-out and setting: under `CN(Cc1cccc(F)c1)C1CCN(c2cc(NC(=O)c3ccc(F)cc3)ccn2)CC1` stands 6.99%; under `Fc1ccccc1C=NN=c1cc[nH]c2ccc(C(F)(F)F)cc12`, 3.03%.
With `CCc1cccc(OCCCON2C(=N)N=C(N)NC2(C)C)c1`, the inhibition worked out at 7.55%.
The same measure, in the same setting: the value for `Cc1cccc2nc(-c3cccc(-c4ccc(CNCCc5ccncc5)cc4)c3)[nH]c12` was 0.46%.

Another test concerns the target Hexose transporter 1 (Plasmodium falciparum) (UniProt O97467). Nature of the test: ST_JUDE_LEISH: Cytotoxicity at 2uM final concentration against transgenic Leishmania Mexicana promastigotes LmPfHT that are glucose transport deficient and complemented with the Plasmodium falciparum hexose transporter. Activity is measured by DNA content using SYBR green in vitro. In kind it is functional.
For `O=C(NC1CCC(CCN2Cc3ccc(Br)cc3C2)CC1)c1cccc(-c2cccnc2)c1` (stereo not given), the inhibition was determined as 4.93%.
On to `Cc1c(CNCCCNc2cc(=O)c3ccccc3[nH]2)sc(-c2ccco2)c1Br`, for which the inhibition amounted to 13.6%.
Same read-out and setting: under `CCCCCCNC(=O)C1Cc2c([nH]c3ccc(F)cc23)C2(CCN(Cc3ccccc3)CC2)N1` (stereo not given) stands 9.28%.
The same measure, in the same setting: the value for `c1cc2[nH]c(CCCCc3nc4cc(C5=N[C@H]6CCCC[C@H]6N5)ccc4[nH]3)nc2cc1C1=N[C@H]2CCCC[C@H]2N1` was 9.08%; that for `COc1ccc(CNCc2cccc(-c3cccc(-c4nc5ccccc5[nH]4)c3)c2)cc1` was 4.28%.
In the case of `CCOC(=O)c1ccc(NC(=O)N[C@@H](Cc2ccccc2)C(=O)NC2CCN(Cc3ccc(O)c(OC)c3)C2)cc1` (stereo not given in full), the inhibition is -1.29%.
Same read-out and setting: under `Cc1nc(N)nc(N)c1C#CC1CCCC1` stands 6.82%; under `Ic1cc(CNC2CCCCC2)ccc1OCc1cccc(COc2ccc(CNC3CCCCC3)cc2I)c1`, 3.76%.
Still for that read-out and setting: the value for `Cc1cccc2nc(-c3cccc(-c4ccc(CN5CCN(CCO)CC5)cc4)c3)[nH]c12` was 0.97%.
The same measure, in the same setting: the value for `CN(C)CCC(O)(c1ccc(Br)cc1)c1cccnc1` (stereo not given) was 2.98%; that for `Cc1nnc2c(NC(=O)NC3CCCC3)cc3ccc(-c4cccc(CN(C)C)c4)cc3n12` was 2.6%; that for `CC(Oc1cccc(Cl)c1)C(=O)N1CCc2ccccc21` (stereo not given) was -1.34%.
Regarding `CS(=O)(=O)c1ccc(-n2nc(C(F)(F)F)cc2-c2ccc(C=NOCC(=O)O)o2)cc1`, the inhibition was found to be 2.45%.
Take `Cc1nnc(N2C(=N)SC(=Cc3ccc(-c4ccc(OC(F)(F)F)cc4)o3)C2=O)s1`: the inhibition was 2.59%.
Consider `O=C(Nc1ccc(-c2nc3ccccc3[nH]2)cc1)c1cncc(Br)c1`, for which the inhibition was found to be 2.44%.
On the same count and under the same terms, under `CCN(C1CCCCC1)S(=O)(=O)c1ccc(OC)c(N2CCN(C(=O)C(Cl)(Cl)Cl)CC2)c1` stands -2.46%.
Same read-out and setting: under `O=C(/C=C/c1ccc(Cl)c(Cl)c1)NCCCCCN1CCC(NC(=O)Nc2ccc(Cl)cc2F)CC1` stands 1.84%; under `Cc1cc(C)n(-c2nc(Nc3cccc(C(F)(F)F)c3)nc(-n3nc(C)cc3C)n2)n1`, -3.09%; under `CC(=O)c1ccc(NC(=O)Nc2ccc(N(C)c3ccnc(Nc4cccc(CS(C)(=O)=O)c4)n3)cc2)cc1`, 0.54%.
On the same count and under the same terms, under `Cc1cccc2nc(-c3ccc(-c4ccc(CN5CCN(c6ccncc6)CC5)cc4)cc3)[nH]c12` stands 29.1%.
For `Nc1ncnc2nc(-c3ccc(F)cc3)cc(-c3ccc(NC(=O)c4ccccc4)cc3)c12`, the inhibition was found to be 2.67%.
Regarding `Cc1[nH]c(C)c(-c2ccc(OCc3ccc(OC(F)(F)F)cc3)nc2)c(=O)c1Br`, the inhibition was 13.8%.
Same read-out and setting: the value for `Clc1ccc2c(NCCc3ccccc3)ccnc2c1` was 4.33%; that for `OC(CNCCCCCCNCC(O)c1ccc(Cl)c(Cl)c1)c1ccc(Cl)c(Cl)c1` (stereo not given) was 4.69%.
On the same count and under the same terms, the value for `O=C(Nc1ccc(-c2ccccc2)cc1)Nc1cccc(Cn2nc(Cl)c(N3CCCNCC3)cc2=O)c1` was 0.49%; that for `O=C(Nc1cccnc1)c1cc(-c2cc(Cl)ccc2O)n[nH]1` was 2.47%; that for `CCN(CC)c1ccc2nc(N)nc(N)c2c1Cl` was 6.11%.
Same read-out and setting: the value for `CCN(CC)c1ccccc1CNC(=O)c1cc(Cl)c(N)cc1OC` was 9.03%; that for `COc1ccc2nccc(N3C[C@H]4C[C@@H]3CN4CCNCc3ccc4c(n3)NC(=O)CS4)c2n1` was 0.1%; that for `CC1CN(Cc2ccc(C#N)cc2)CCN1c1ccc(NC(=O)c2cccs2)cc1` (stereo not given) was 8.63%.
For the molecule `Cc1ccc2c(O)c([N+](=O)[O-])c(O)nc2c1`, the inhibition amounted to 1.03%.
Still for that read-out and setting: the value for `O=C(O)CNCC(O)c1ccccc1` (stereo not given) was -0.04%; that for `COc1ccc(F)cc1-c1ccc(C(=O)N2CCCN(c3ccc(C#N)cn3)CC2)cc1` was 0.21%; that for `COc1c(C2=CCN(CCCCNC(=O)c3ccc(-c4ccc(C#N)cc4)cc3)CC2)c(C)cc2c1C(C)(C)CCC2(C)C` was 2.18%.
On the same count and under the same terms, under `O=C(Nc1ccccc1-c1nc2ccccc2s1)C(Cl)(Cl)Cl` stands 1.24%; under `Cc1cc(NCCC(=O)NCc2cccc(F)c2)nc(NCCc2ccc(F)cc2)n1`, 3.24%.
Same read-out and setting: the value for `CN(Cc1cccc(F)c1)C1CCN(c2cc(NC(=O)c3ccc(F)cc3)ccn2)CC1` was 6.01%; that for `Fc1ccccc1C=NN=c1cc[nH]c2ccc(C(F)(F)F)cc12` was 3.13%.
For the molecule `CCc1cccc(OCCCON2C(=N)N=C(N)NC2(C)C)c1`, the inhibition was determined as 9.83%.
Still for that read-out and setting: under `Cc1cccc2nc(-c3cccc(-c4ccc(CNCCc5ccncc5)cc4)c3)[nH]c12` stands -0.37%.
